{"source": "PubChem BioAssay (NCATS)", "note": "Records with an inconclusive call do not appear. Where a call stands in place of a potency, no number is given. The source made the active and inactive calls. Calls come from the whole dose curve; as a rule, active = well fitted curve in the direction sought with a large enough effect; inconclusive = small, poorly fitted or top-dose-only effect, or another doubt; inactive = no such curve, though single readings can be large; an effect the other way counts as inactive or inconclusive.", "data": [{"target": "Protein phosphatase 1D (Homo sapiens) (UniProt O15297)", "sequence (O15297 whole entry, looked up)": "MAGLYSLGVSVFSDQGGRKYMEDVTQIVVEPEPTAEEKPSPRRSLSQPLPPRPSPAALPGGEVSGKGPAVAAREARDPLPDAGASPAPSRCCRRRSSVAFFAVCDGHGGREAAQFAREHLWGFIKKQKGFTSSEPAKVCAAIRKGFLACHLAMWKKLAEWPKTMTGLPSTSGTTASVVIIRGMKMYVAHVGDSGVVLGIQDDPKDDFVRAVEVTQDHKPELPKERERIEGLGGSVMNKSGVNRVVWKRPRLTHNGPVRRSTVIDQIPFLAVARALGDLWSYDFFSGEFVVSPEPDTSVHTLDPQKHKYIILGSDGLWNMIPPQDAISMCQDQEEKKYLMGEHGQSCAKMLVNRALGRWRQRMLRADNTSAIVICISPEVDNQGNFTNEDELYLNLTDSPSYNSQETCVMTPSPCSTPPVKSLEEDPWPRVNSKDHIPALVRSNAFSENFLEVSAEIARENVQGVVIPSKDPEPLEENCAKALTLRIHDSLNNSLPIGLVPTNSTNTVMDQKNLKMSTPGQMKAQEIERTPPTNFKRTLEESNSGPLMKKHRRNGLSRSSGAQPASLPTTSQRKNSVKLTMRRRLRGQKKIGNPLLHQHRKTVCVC", "assay": "RapidFire Mass Spectrometry qHTS Assay for Modulators of WT P53-Induced Phosphatase 1 (WIP1) (AID 1347424);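 note: amount of dephosphorylated VEPPL-S-QETFS peptide product formed by WIP1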; note: potency is the fitted concentration of half-maximal effect", "conditions": "WIP1 dephosphorylation of phosphopeptide, RapidFire MS; series mostly up to 128 µM", "how_it_was_run": "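10 nM WIP1 + cpd, 1 h RT; + 2 uM VEPPL-pS-QETFS, 5 min RT; stop 0.5% formic acid; labelled product standard 1 uM; RapidFire MS. Buffer 50 mM Tris pH 7.5, 30 mM MgCl2, 1 mM TCEP.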", "values": [{"smiles": "O=C(O)CCCOc1ccc(Cl)cc1Cl", "Potency": "inactive"}, {"smiles": "Nc1ccc(N=Nc2ccccc2)cc1", "Potency": "inactive"}, {"smiles": "CO/C=C(/C(=O)OC)c1ccccc1Oc1cc(Oc2ccccc2C#N)ncn1", "Potency": "inactive"}, {"smiles": "CCCCCCCCCC(CC)c1ccc(S(=O)(=O)O)cc1", "note": "(configuration not stated)", "Potency": "1 µM (active)"}, {"smiles": "CN[C@@H](C)[C@H](O)c1ccccc1", "Potency": "inactive"}, {"smiles": "CCCCCCCCCCCCCCCC[N+](C)(C)C", "Potency": "inactive"}, {"smiles": "CC(=O)[O][Hg][c]1ccccc1", "Potency": "28.2 µM (active)"}]}, {"target": "Protein phosphatase 1D (Homo sapiens) (UniProt O15297)", "assay": "Rhodamine-PBP qHTS Assay for Modulators of WT P53-Induced Phosphatase 1 (WIP1) (AID 1347425)", "conditions": "recombinant WIP1, Rhodamine-PBP phosphate fluorescence, real-time; series mostly up to 116 µM", "how_it_was_run": "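The read-out is the change in Rhodamine-PBP fluorescence (f1 - f0, ex 525/em 598 nm) as Pi is released, read each minute for 11 min. Final reaction: 5 nM WIP1, 10 uM phosphopeptide VEPPL-pS-QETFS, 10 uM Rh-PBP, 50 mM Tris-HCl pH 7.5, 30 mM MgCl2. Compound was preincubated with enzyme for 1 hour at room temperature.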", "values": [{"smiles": "O=C(O)CCCOc1ccc(Cl)cc1Cl", "outcome": "inactive"}, {"smiles": "Nc1ccc(Cl)cc1N", "outcome": "inactive"}, {"smiles": "CO/C=C(/C(=O)OC)c1ccccc1Oc1cc(Oc2ccccc2C#N)ncn1", "outcome": "inactive"}, {"smiles": "CN[C@@H](C)[C@H](O)c1ccccc1", "outcome": "inactive"}, {"smiles": "CCCCCCCCCCCCCCCC[N+](C)(C)C", "outcome": "inactive"}]}]}
